Test results published in PubChem BioAssay AID1159580 (chemical genetic matrix, 2015).
Several values for one entry are separate records, joined by “and”; a condition that tells them apart may be missing. Equal entries are not always repeated. About 2,000 (36%) of roughly 5,500 compounds were called active. Inconclusive results (about 18%) are left out. Cut-off read from the data, not from the text of the source: active = normalized growth mostly below about 0.91 (no sharp cut-off); inconclusive = no clear call, values can overlap the other calls; inactive = mostly above about 0.92. Some of the results follow.

Assay: chemical genetic growth profiling, strain panel (AID 1159580);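 note: tested at 20 µM; growth read once vehicle control cultures reached saturation at 30 °C; 1 = growth at the plate median or of vehicle wells; lower values mean less growth of the strain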
Details: S. cerevisiae deletion strains, growth OD

Measured: normalized growth

CCn1cc(C(=O)O)c(=O)c2cc(F)c(N3CCNCC3)cc21
inactive: locus YAL013W, strain DEP1, hits give low values 1 | locus YAL021C, strain ccr4, hits give low values 0.967 | locus YAL026C, strain drs2, hits give low values 0.978 | locus YAL030W, strain snc1, hits give low values 0.988 | locus YBL061C, strain skt5, hits give low values 0.991 | locus YBR009C, strain hhf1, hits give low values 0.983 | locus YBR021W, strain FUR4, hits give low values 0.905 | locus YBR023C, strain chs3, hits give low values 0.989 | locus YBR171W, strain sec66, hits give low values 0.988 | locus YBR229C, strain ROT2, hits give low values 1.01 | locus YBR231C, strain swc5, hits give low values 0.986 | locus YBR279W, strain paf1, hits give low values 0.978 | locus YCL011C, strain gbp2, hits give low values 0.983 | locus YCL016C, strain dcc1, hits give low values 0.998 | locus YCL029C, strain bik1, hits give low values 1 | locus YCL061C, strain MRC1, hits give low values 0.989 | locus YCL069W, strain vba3, hits give low values 0.966 | locus YCR088W, strain abp1, hits give low values 0.992 | locus YDL005C, strain med2, hits give low values 0.973 | locus YDL035C, strain GPR1, hits give low values 1 | locus YDL040C, strain nat1, hits give low values 0.99 | locus YDL074C, strain BRE1, hits give low values 1.02 | locus YDL101C, strain DUN1, hits give low values 1 | locus YDL134C, strain PPH21, hits give low values 0.994 | locus YDL185W, strain tfp1, hits give low values 0.998 | locus YDL192W, strain arf1, hits give low values 0.995 | locus YDR001C, strain nth1, hits give low values 0.98 | locus YDR069C, strain doa4, hits give low values 0.964 | locus YDR101C, strain arx1, hits give low values 0.972 | locus YDR137W, strain rgp1, hits give low values 0.97 | locus YDR159W, strain sac3, hits give low values 0.948 | locus YDR162C, strain NBP2, hits give low values 0.997 | locus YDR195W, strain ref2 0.962 | locus YDR297W, strain sur2, hits give low values 0.992 | locus YDR318W, strain mcm21, hits give low values 0.995 | locus YDR334W, strain swr1, hits give low values 0.981 | locus YDR335W, strain msn5, hits give low values 0.928 | locus YDR388W, hits give low values 1 | locus YDR392W, strain spt3, hits give low values 0.873 | locus YDR502C, strain sam2, hits give low values 1.01 | locus YEL003W, strain gim4, hits give low values 0.984 | locus YEL037C, strain rad23, hits give low values 0.976 | locus YEL061C, strain CIN8 (second series), hits give low values 0.97 | locus YEL061C, strain CIN8, hits give low values 1.01 | locus YER015W, strain faa2, hits give low values 0.987 | locus YER016W, strain bim1, hits give low values 0.986 | locus YER110C, hits give low values 0.996 | locus YER111C, strain swi4, hits give low values 0.975 | locus YER155C, strain BEM2 (second series), hits give low values 0.95 | locus YER155C, strain BEM2, hits give low values 1.01 | locus YER167W, strain BCK2, hits give low values 1 | locus YFR010W, strain ubp6, hits give low values 0.972 | locus YGL078C, strain dbp3, hits give low values 0.998 | locus YGL086W, strain mad1, hits give low values 0.992 | locus YGL167C, strain pmr1, hits give low values 0.985 | locus YGL173C, strain kem1, hits give low values 0.98 | locus YGL227W, strain vid30, hits give low values 0.979 | locus YGL240W, strain doc1, hits give low values 0.973 | locus YGL248W, strain PDE1, hits give low values 1 | locus YGL253W, strain hxk2, hits give low values 0.995 | locus YGR078C, strain PAC10, hits give low values 1 | locus YGR135W, strain pre9, hits give low values 0.988 | locus YGR229C, strain SMI1, hits give low values 1.02 | locus YGR252W, strain gcn5, hits give low values 0.912 | locus YHR013C, strain ard1, hits give low values 0.928 | locus YHR027C, strain rpn1, hits give low values 0.987 | locus YHR030C, strain SLT2, hits give low values 0.999 and 0.974 | locus YHR079C, strain IRE1 (second series), hits give low values 0.995 | locus YHR079C, strain IRE1, hits give low values 0.974 | locus YHR094C, strain hxt1, hits give low values 0.998 | locus YHR129C, strain ARP1, hits give low values 1 | locus YHR142W, strain chs7, hits give low values 0.971 | locus YHR200W, strain rpn10, hits give low values 0.998 | locus YIL066C, strain RNR3, hits give low values 1.01 | locus YIL073C, strain SPO22, hits give low values 1 | locus YIL125W, strain kgd1, hits give low values 1 | locus YIR030C, strain dcg1, hits give low values 0.999 | locus YJL092W, strain hpr5, hits give low values 0.982 | locus YJL095W, strain BCK1 (second series), hits give low values 0.993 | locus YJL095W, strain BCK1, hits give low values 0.991 and 0.996 | locus YJL115W, strain asf1, hits give low values 0.976 | locus YJL129C, strain trk1, hits give low values 0.929 | locus YJL134W, strain LCB3, hits give low values 1 | locus YJL154C, strain vps35, hits give low values 0.974 | locus YJL164C, strain tpk1, hits give low values 0.988 | locus YJL166W, strain qcr8, hits give low values 1 | locus YJL168C, strain set2, hits give low values 1 | locus YJL187C, strain SWE1 (second series), hits give low values 1.01 | locus YJL187C, strain SWE1, hits give low values 0.985
